Test results reported in paper PMC5540273 (PLoS ONE, 2017).

Each molecule was assayed on RIOK2. Settings: concentration: 1 μM, replicates: in singlicate; n = 1.
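Further: KINOMEscan kinase panel screen.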

Compound	%Inh [%]
Cc1ccc(Nc2ccnc(Nc3ccc(C)c(F)c3)n2)cc1O.Cl [GW582868]	2
O=C(Nc1c(F)cccc1F)c1cc(C(=O)c2ccccc2F)c[nH]1 [GSK1326180]	4
COc1cccc(CC(=O)N2CCc3cc(-c4cn(C)c5ncnc(N)c45)ccc32)c1 [GSK2608899]	20
Cl.N#CCc1ccc(Nc2nccc(Nc3ccc(Oc4ccccc4)cc3)n2)cc1 [GW639905]	23
Nc1ncc(-c2ccc3nccc(-c4ccncc4)c3c2)cc1S(=O)(=O)N1CCCCC1 [GSK1693850]	89
COc1cc(Nc2nccc(N3CCC(NS(=O)(=O)c4ccc(NC(C)=O)cc4)CC3)n2)cc(OC)c1OC [GSK1379825]	66
COc1cccc2c(-c3ccncc3)c(-c3ccc(F)cc3)nn12 [GW468513]	13
CCn1cnc2c(NCc3ccccc3)ncnc21 [SKF-96418]	0
COc1cccc(-c2nc(-c3ccccc3)[nH]c2-c2ccncc2)c1 [SB-610250]	0
COc1cc(Nc2ccnc3cc(-c4ccncc4)ccc23)cc(OC)c1OC.Cl [GW494610]	11
O=C(O)C(F)(F)F.O=c1[nH]ccc2nc(N[C@@H]3CCNC3)nc(Nc3ccc4c(c3)S(=O)(=O)CC4)c12 [GSK2181306]	60
CN(C)c1ncnc2nc[nH]c12 [SKF-31736]	0
O=C(Nc1n[nH]c2nc(-c3ccccc3O)ccc12)C1CC1 [SB-711880]	0
CCNc1nccc(-c2c(-c3ccc(F)cc3)ncn2C2CCN(C)CC2)n1	0
O=C(O)C(F)(F)F.O=c1[nH]ccc2nc(N[C@@H]3CCNC3)nc(Nc3cc(Cl)cc(Cl)c3)c12 [GSK2188764]	29
COC(=O)Nc1nc2cc(Oc3ccc(NC(=O)Nc4cccc(SC)c4)cc3)ccc2[nH]1.Cl [GW697999]	0
Cc1cccc(Nc2nc(N[C@H]3CCCC[C@H]3N)ncc2C(N)=O)c1.Cl [GSK986310]	42
COc1cc(Nc2nccc(N3CCC(NC(=O)Nc4ccc5c(c4)OCO5)C3)n2)cc(OC)c1OC (stereo not shown) [GSK1379766]	0
CC(C)(C)c1ccc(C(=O)Nc2cn3cc(-n4ccnc4)ccc3n2)cc1	6

Compound	%Inh [%]
CC(C)NCC(Cc1ccccc1)NC(=O)c1cc(Br)c(-c2ccnc3[nH]ccc23)s1.Cl.Cl (stereo not shown) [GSK1383281]	84
CSc1ccc(NC2=C(c3ccc(Cl)cc3)C(=O)NC2=O)cc1 [SB-317658]	0
O=C(Nc1n[nH]c2cc(-c3cccs3)ccc12)C1CC1 [SB-731284]	18
O=C(Nc1n[nH]c2nc(-c3cccc(O)c3)ccc12)C1CC1 [SB-711805]	11
Cc1cc(-c2ccnc(Nc3cccc(C#N)c3)n2)cc(C)c1O [GSK1440913]	91.7
Cc1ccc(-c2ccc3occ(-c4ccc(S(C)=O)cc4)c3c2)nn1 (stereo not shown)	10
CN(C)CCNS(=O)(=O)c1ccc(-c2ccnc3[nH]ccc23)cc1 [GSK977620]	78
COC(=O)Nc1nc2ccc(Oc3ccc(CC(=O)Nc4cc(C(F)(F)F)ccc4F)cc3)cc2[nH]1 [GW680903]	0
Cl.Cl.NCC(NC(=O)c1cc(-c2cccnc2)c(-c2ccnc3[nH]ccc23)s1)c1ccccc1 (stereo not shown) [GSK1323434]	54
CCn1c(-c2nonc2N)nc2c(-c3ccccc3)ncc(OCCCN)c21.O=C(O)C(F)(F)F.O=C(O)C(F)(F)F [GSK260205]	15
Cc1ccc(NC(=O)c2cccc(N3CCCCC3)c2)cc1-c1ccc(C(=O)NCC2CC2)cc1 [GSK1917008]	15
CN(c1ccc(NC(=O)N2CCN(CCCN3CCOCC3)CC2)cc1)c1ccnc(Nc2ccc(CS(C)(=O)=O)cc2)n1.Cl [GW830899]	0
c1ccc(Oc2ccc(Nc3ccnc4cc(-c5ccc(CN6CCCCC6)o5)ccc34)cc2)nc1 [GW567143]	13
Cc1ccc(NC(=O)c2ccc(Cl)c(Cl)c2)cc1-c1ccc(C(=O)Nc2ccncc2)cc1 [GSK1398460]	0
Cc1ccccc1CC(=O)N1CCc2cc(-c3cn(C)c4ncnc(N)c34)ccc21 [GSK2603346]	31
CNc1nccc(-c2ccc3c(N)n[nH]c3c2)n1 [GSK2206003]	85
Nc1ncc(-c2cn[nH]c2)c2scc(-c3ccc4c(c3)CCN4C(=O)Cc3ccccc3)c12 [GSK2593067]	86
COC(=O)Nc1nc2ccc(Oc3ccc(NC(=O)Nc4cc(C(F)(F)F)ccc4F)cc3)cc2[nH]1.Cl [GW654607]	0
